Screening results from PubChem BioAssay.
NCOA2 inhibitor: inhibits human steroid receptor coactivator 2 | Q15596 | HEK293 GAL4-SRC2 luciferase reporter, luminescence | inhibition, % at 9 µM | 0.17% of 370,000 active | AID 651957;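 active = inhibition above the mean inhibition of all tested compounds plus 3 SD, set per campaign, cut at about 52% in these data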;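 also: 0% = DMSO treated cells and 100% = cells given Gossypol at 36 µM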
NR5A2 inv ag: suppresses constitutive activity of human LRH-1; inhibition, % at 3.6 µM; O00482; AID 602396; 0.13% of 360,000 active; HEK293T StAR-luciferase reporter, LRH-1 transfected, 24 h;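 active = inhibition above the mean inhibition of all tested compounds plus 3 SD, cut at about 73% in these data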;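 also: 0% = DMSO wells and 100% = reporter-only cells lacking LRH-1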
Target sequence (O00482 whole entry, looked up): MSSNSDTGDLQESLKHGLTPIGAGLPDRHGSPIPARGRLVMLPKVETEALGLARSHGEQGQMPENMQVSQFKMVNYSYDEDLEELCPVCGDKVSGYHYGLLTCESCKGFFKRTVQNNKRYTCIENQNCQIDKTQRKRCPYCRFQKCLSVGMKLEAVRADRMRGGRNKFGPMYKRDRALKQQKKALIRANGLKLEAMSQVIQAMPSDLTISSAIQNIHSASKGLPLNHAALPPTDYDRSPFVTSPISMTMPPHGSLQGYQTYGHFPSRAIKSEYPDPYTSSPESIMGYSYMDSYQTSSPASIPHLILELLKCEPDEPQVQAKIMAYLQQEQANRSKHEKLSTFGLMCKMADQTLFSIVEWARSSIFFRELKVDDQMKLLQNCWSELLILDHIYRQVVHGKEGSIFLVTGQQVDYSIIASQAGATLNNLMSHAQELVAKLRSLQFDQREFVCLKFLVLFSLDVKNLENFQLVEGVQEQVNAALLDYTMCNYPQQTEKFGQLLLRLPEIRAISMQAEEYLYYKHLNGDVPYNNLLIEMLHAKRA
NR2F2 inh: inhibitors of human COUP-TFII (NR2F2) | inhibition, % at 8.6 µM | AID 686940 | HEK293T NGFI-A luciferase reporter, luminescence | P24468 | 0.7% of 370,000 active;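 active = inhibition above a per-plate cutoff, mean inhibition of test wells between control levels plus 3 SD, cut at about 38% in these data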;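 also: cells cotransfected with COUP-TFII expression vector driving the NGFI-A reporter; 0% = median of COUP-TF2 test wells and 100% = reporter-only cells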
SRC1 inh: inhibits human SRC1 coactivator. AID 588354. inhibition, % at 3.6 µM. HEK293 GAL4-SRC1 luciferase reporter, luminescence. Q15788. 0.12% of 360,000 active;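 active = inhibition above the campaign mean plus 3 SD, with each screening campaign given its own cutoff, cut at about 60% in these data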;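 also: 0% = DMSO treated cells and 100% = gossypol at 36 µM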
SRC3 inh: inhibitors of human steroid receptor coactivator 3 (SRC3); 0.17% of 360,000 active; AID 588352; inhibition, % at 3.6 µM; HEK293 GAL4-SRC3 luciferase reporter, luminescence;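 active = inhibition above a per-campaign cutoff, the mean of all compounds plus 3 SD, cut at about 60% in these data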;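 also: 0% = DMSO-treated cells and 100% = gossypol-treated cells at 36 µM; higher means less SRC3-driven luciferase light from the GAL4 reporter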
* hit, by the source's call; i = inactive; / = not tested or not shown. Compounds with a hit are over-represented: about 0.81% of the library has one in this group of screens.

SMILES	NCOA2 inhibitor	NR5A2 inv ag	NR2F2 inh	SRC1 inh	SRC3 inh
OCCCNc1cc(-c2ccnc(Nc3cccc(Cl)c3)n2)ccn1	65.0*	96.4*	60.5*	85.5*	86.6*
NC(=S)N1OC[C@@H]2COc3ccc4ccccc4c3[C@@H]21	53.7*	27.7	12.0	17.7	11.2
Cc1ccc(S(=O)(=O)/N=C2/C=C(Sc3ncn[nH]3)C(=O)c3ccccc32)cc1	/	97.1*	/	91.3*	93.8*
Cc1ccc(C(=S)N2CCN(Cc3ccccc3)CC2)cc1	-15.5	9.1	-1.8	-15.1	9.2
O=C(CCN1C(=O)/C(=C/c2ccccc2Cl)SC1=S)Nc1ccccc1C(=O)O	8.4	4.0	-7.3	-21.7	4.0
Cc1ccc(S(=O)(=O)/N=C2\C=C(Nc3ccc(O)cc3)C(=O)c3ccccc32)cc1	/	95.3*	/	90.5*	91.7*
COc1ccc(NC(=O)C2(C)Cc3c(-c4ccccc4)ccnc3O2)cn1 (stereo not drawn)	-29.2	-26.4	9.7	-7.2	7.8
COc1ccc(C2C(O)C(c3c[nH]c4ccccc34)=NN2C(=O)CCl)cc1 (stereo not drawn)	72.7*	-6.5	24.9	-38.9	19.3
COc1ccc(NC(=O)C2(C)Cc3c(-c4cccc(C(F)(F)F)c4)ccnc3O2)cn1 (stereo not drawn)	71.3*	-3.6	21.3	9.6	5.0
COC(=O)[C@]12C[C@H](CC(=O)NCc3cccc(C(F)(F)F)c3)C(=O)N(Cc3ccccc3)C1=C[C@H](COCc1ccccc1)O[C@@H]2C	-12.3	/	25.7	/	/
COC(=O)COc1ccc(-c2nccc(-c3ccccn3)n2)cc1	61.2*	-0.8	25.6	19.4	26.1
COc1ccc(-n2ncc3c(N4CCC(C(N)=O)CC4)ncnc32)cc1	-55.8	-113.0	-33.2	-102.5	-110.7
O=C(/C=C/c1ccccc1)CC(O)(c1ccccc1)C(F)(F)F (stereo not drawn)	39.6	19.9	16.3	39.6	71.7*
CNc1ccc2ncc(-c3ccc(OC)c(OC)c3)n2n1	58.6*	25.6	-31.3	77.7*	49.2
O=C1C=CC2(C=C1)O[C@H](Cc1ccccc1)[C@@H](Cc1ccccc1)O2	53.6*	70.9	99.6*	-203.7	-189.6
Cc1ccc(NC(=O)c2cccc(NC(=O)CC3SC(N4CCCCC4)=NC3=O)c2)nc1 (stereo not drawn)	-22.4	2.3	6.3	-47.0	-27.0
CN(C)c1ccc(Nc2nc(N)c3ccccc3n2)cc1	-23.8	-111.8	-9.5	-53.3	-62.5
O=[N+]([O-])c1ccc(NC(c2ccccc2)c2ccc3cccnc3c2O)cc1 (stereo not drawn)	20.2	38.2	-15.2	72.7*	86.7*
Cc1cccc(C)c1NC(=O)C(C)Sc1n[nH]c(-c2ccncc2)n1 (stereo not drawn)	-12.9	-4.8	2.0	0.1	14.5
COc1ccc(OCc2cc(C(=O)N3CCCC(CO)C3)no2)c2ccccc12 (stereo not drawn)	-53.2	-80.5	-36.7	-88.2	-78.5
COc1cccc2c1C(=O)c1c(O)c3c(c(O)c1C2=O)C[C@@](O)(C(=O)CO)C[C@@H]3O[C@H]1C[C@H](N)[C@H](O)[C@H](C)O1	-269.8	98.2*	-7.9	-38.1	55.1
Nc1ccc(C(=O)Nc2cccc(N)c2)cc1	-15.9	-15.6	-16.7	-27.4	-32.5
Cc1cccc(/C=C(\c2nc3ccccc3[nH]2)S(=O)(=O)c2ccccc2)c1	64.3*	43.8	33.0	-37.4	17.2
CN(C)C(=O)c1ccc(NC(=O)COc2cccc3c2OC(C)(C)C3)cc1	15.9	-10.3	-5.5	-13.9	6.9
O=[N+]([O-])c1ccc(O)c(/C=N/Nc2ccc(Cl)nn2)c1	-11.1	13.7	6.4	67.9*	81.6*
SMILES	NCOA2 inhibitor	NR5A2 inv ag	NR2F2 inh	SRC1 inh	SRC3 inh
C#CC[N+](C)(C)CCCCCCCC	14.7	2.4	5.5	8.3	10.7
N#CC(c1ccc(Cl)cc1)c1ccc2c(C(F)(F)F)cc(C(F)(F)F)nc2n1 (stereo not drawn)	10.9	-1.9	57.6*	65.5*	76.3*
Cc1cccc(-n2c(CNC(=O)c3ccccc3)nnc2SCC(=O)Nc2nccs2)c1	11.4	85.2*	14.4	59.2	-15.9
C=C1C(=O)c2sccc2C(c2ccc(OC)c(OC)c2)C1COC(C)=O (stereo not drawn)	84.0*	70.5	89.2*	59.4	47.4
O=C(CCC1CCCC1)Nc1ccc(C(=O)NCc2cccnc2)cc1	35.7	74.2*	23.9	42.9	42.7
Nc1nc(Cl)c(N)c(NCC2(CO)CC(CCc3ccccc3)C2)n1 (stereo not drawn)	28.7	7.5	58.0*	5.2	14.4
COc1ccc(CCn2c(=S)[nH]c3ccc(N4CCOCC4)cc3c2=O)cc1OC	-4.5	8.1	0.8	-1.5	0.0
Cc1c(C)c2cc(Cl)c(OCC(=O)Nc3ccccn3)cc2oc1=O	-12.6	-11.8	-17.9	-10.6	-28.3
COc1ccc(CC(=O)Nc2ccc(-c3cn4cccc(C)c4n3)cc2)cc1OC	-0.1	4.4	-5.2	6.0	-0.7
COc1cccc(CN(C)CC(=O)Nc2cccc(S(=O)(=O)N(C)c3ccccc3)c2)c1OC	8.7	-40.5	12.9	-7.9	-6.9
COc1ccc(-c2sc3ccc(N4CCOCC4)cc3c2C#CC(C)(C)O)cc1	-3.5	-14.4	-4.8	1.9	13.8
COCCNc1nc(NCCOc2ccccc2)c2sc(-c3ccccc3)cc2n1	-2.3	-28.8	-6.5	-8.0	-3.2
CCCC(=O)Nc1ccc(C(=O)N/N=C/c2ccc([N+](=O)[O-])o2)cc1	48.3	83.1*	26.0	65.0*	70.9*
Cc1ccc(NC2=C/C(=N/S(=O)(=O)c3cccs3)c3ccccc3C2=O)cc1	-72.2	-101.4	-23.8	-66.3	73.0*
CC(=O)NC(c1cccc([N+](=O)[O-])c1)c1ccc2cccnc2c1O (stereo not drawn)	34.1	83.1*	-0.8	20.6	15.1
CN(C)c1ccc(Sc2ccc3nc(N)nc(N)c3c2)cc1	11.2	74.2*	25.5	31.5	13.1
CCOC(=O)c1c(C)nn(-c2ccc(NC(=O)c3c(C)noc3C)cc2)c1C	54.0*	2.5	5.5	20.4	21.6
COCCOC1CCN(C(=O)c2cc(COc3ccc(-n4cncn4)cc3)on2)CC1	5.0	7.3	2.7	-9.0	13.3
Cn1c(NCCc2ccncc2)nc2cc(-c3ccccc3)sc2c1=O	-79.9	-57.8	-36.2	-69.4	-54.3
COc1ccc(C(=O)N2CCCC(C)(C(=O)NS(=O)(=O)C3CC3)C2)cc1 (stereo not drawn)	10.5	11.1	7.1	-3.5	1.1
O=C1c2ccccc2C(c2nnnn2-c2ccc3c(c2)OCCO3)N1CCc1ccccc1F (stereo not drawn)	-30.8	-10.5	-10.1	/	/
Cc1cccc(NS(=O)(=O)c2ccc(NC(=O)CN(c3cc([N+](=O)[O-])ccc3C)S(C)(=O)=O)cc2)c1	53.7*	18.6	-24.7	17.4	40.2
O=C1C(Nc2ccccc2)=C/C(=N/S(=O)(=O)c2cccs2)c2ccccc21	/	79.3*	/	85.2*	87.2*
COc1ccc(-c2ccc3oc(-c4ccc(OC)cc4)c(-c4ccc(OC)cc4)c3c2)cc1	2.4	1.1	-10.4	-11.0	-2.0
